Experimental data published in PubChem BioAssay AID2533 (National Center for Advancing Translational Sciences (NCATS), 2010).
Where “and” joins values, the source holds several entries; their conditions need not be identical. Equal entries are not always repeated. Records with an inconclusive call do not appear. A call without a number means that no potency is given here. Calls of active or inactive are those of the source. Calls follow the shape of the dose curve; as a rule, active = well fitted activation curve with a large enough effect; inconclusive = small, poorly fitted or top-dose-only effect; inactive = flat fitted curve, though single readings scatter.

The compounds below were run against Pyruvate kinase PKM (Homo sapiens) (UniProt P14618) (assay: Confirmation Concentration-Response Assay for Activators of Human Muscle isoform 2 Pyruvate Kinase: for Probe SAR). Settings: purified PKM2, ATP generation, Kinase-Glo luminescence; series mostly up to 57.5 µM.
Pyruvate kinase PKM (Homo sapiens), sequence (P14618 whole entry, looked up, canonical isoform): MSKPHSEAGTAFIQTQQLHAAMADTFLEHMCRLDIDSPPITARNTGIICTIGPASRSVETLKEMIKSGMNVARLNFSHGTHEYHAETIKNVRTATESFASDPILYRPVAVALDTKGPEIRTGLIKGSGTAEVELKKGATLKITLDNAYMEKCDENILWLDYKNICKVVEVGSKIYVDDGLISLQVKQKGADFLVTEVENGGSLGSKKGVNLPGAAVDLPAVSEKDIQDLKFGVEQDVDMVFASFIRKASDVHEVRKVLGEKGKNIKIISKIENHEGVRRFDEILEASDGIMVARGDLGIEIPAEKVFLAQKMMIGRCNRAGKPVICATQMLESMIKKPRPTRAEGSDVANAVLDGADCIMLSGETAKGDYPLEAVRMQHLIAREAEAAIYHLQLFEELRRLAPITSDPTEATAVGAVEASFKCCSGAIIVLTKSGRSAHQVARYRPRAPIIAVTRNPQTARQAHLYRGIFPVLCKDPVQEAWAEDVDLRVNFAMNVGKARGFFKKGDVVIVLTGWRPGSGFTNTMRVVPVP
Excerpt: NIH Chemical Genomics Center [NCGC]
Matthew G. Vander Heiden, M.D., Ph.D. [Harvard Medical School, 77 Avenue Louis Pasteur, Boston, MA 02115]
Human pyruvate kinase muscle 2 (hPK-M2) enzyme was supplied as a highly purified (>95% pure) preparation from Harvard Medical School and assayed for its ability to generate ATP from ADP using phosphoenolpyruvate (PEP) as a substrate. ATP generation was detected in a coupled reaction by luciferase-mediated luminescence, an ATP-dependent process. […] The enzyme was assayed at an intermediate level of activity to screen for both inhibitors and activators.
NCGC Assay Protocol Summary:
Three uL of substrate mix (at r.t.) in assay buffer (50 mM Imidazole pH7.2, 50 mM KCl, 7 mM MgCl2, 0.01% Tween 20, 0.05% BSA) was dispensed into white solid bottom 1,536 well microtiter plates so that the final concentrations of substrates in the assay were 0.1 mM ADP and 0.5 mM PEP. 23 nL of compound were delivered by a pin tool and 1 uL of enzyme mix (final concentration of 0.1 nM) in assay buffer (4 degree Celsius) was added. Plates were incubated at room temperature for 1 hour. Two uL of detection mix (Kinase-Glo, Promega; at 4 degree Celsius protected from light) was added and luminescence read by a ViewLux (Perkin Elmer) at 1 second exposure/plate. Data were normalized to the uninhibited (column 3) and AC100 inhibition (no enzyme in column 2). To monitor activation, the first column contained a titration of the activator, NCGC00031955-03 (16-point 1:2 dilutions in duplicate starting at 57 uM) and the first 16 rows of column 4 contained 57 uM of NCGC00031955-03.
Also: nearly all actives have a fitted effect of over 60% in size.
Potency is read from the fitted curve at half-maximal effect.

SMILES	Potency
COc1ccccc1OC1=NS(=O)(=O)c2ccccc21	inactive
O=C1NS(=O)(=O)c2ccccc21	inactive
COc1cccc(Cn2ncc3c4sc(S(C)=O)cc4n(C)c3c2=O)c1 (stereo not given)	0.073 µM (active)
O=C1c2ccccc2C(=O)N1c1ccc(Cl)cc1	inactive
Nc1cccc(S(=O)(=O)N2CCN(S(=O)(=O)c3ccc4c(c3)OCCO4)CC2)c1	0.0919 µM (active)
COc1cc(F)c(S(=O)(=O)N2CCCN(S(=O)(=O)c3cccc(NC(C)=O)c3)CC2)c(F)c1	2.91 µM (active)
Nc1ccc(S(=O)(=O)N2CCN(S(=O)(=O)c3ccc4c(c3)OCCO4)CC2)cc1	0.366 µM (active)
O=C1CCc2cc(S(=O)(=O)Nc3cccc(Br)c3)ccc2N1	0.259 µM (active)
O=C1c2ccccc2C(=O)N1c1cccc(=O)[nH]1	inactive
O=S1(=O)N=C(N2CCOCC2)c2ccccc21	inactive
Cc1ccc(NS(=O)(=O)c2cc3c(cc2/C=C/c2ccccc2)NC(=O)CO3)cc1C	inactive
COc1cc(F)c(S(=O)(=O)N2CCN(S(=O)(=O)c3ccc(NC(C)=O)cc3)CC2)c(F)c1	13 µM (active)
Cc1cc(NS(=O)(=O)c2ccc3c(c2)CCC(=O)N3)ccc1F	0.461 µM (active)
Cc1ccc(C)c(O)c1	inactive
O=S1(=O)N=C(Oc2ccccc2-c2ccccc2)c2ccccc21	inactive
COc1cc(F)c(S(=O)(=O)N2CCCN(S(=O)(=O)c3ccc(N)cc3)CC2)c(F)c1	1.3 µM (active)
Cc1ccc2nc(-c3ccc(C)o3)c(Nc3ccc(F)cc3)n2c1	inactive
O=C1CCc2cc(S(=O)(=O)Nc3ccc(Cl)cc3)ccc2N1	2.06 µM (active)
O=S1(=O)N=C(OCc2ccccc2)c2ccccc21	inactive
O=C1CCc2cc(S(=O)(=O)Nc3cccc(F)c3)ccc2N1	0.919 µM (active)

SMILES	Potency
Cc1ccccc1N(C)C1=N[S+](=O)([O-])c2ccccc21	inactive
O=S1(=O)N=C(Oc2cccc(C(F)(F)F)c2)c2ccccc21	inactive
COc1cc(F)c(S(=O)(=O)N2CCCN(S(=O)(=O)c3ccc(NC(C)=O)cc3)CC2)c(F)c1	16.3 µM (active)
CC(=O)Nc1ccc(S(=O)(=O)N2CCN(S(=O)(=O)c3ccc4c(c3)OCCO4)CC2)cc1	1.63 µM (active)
O=S1(=O)N=C(Oc2cccc(Cl)c2)c2ccccc21	inactive
Cc1ccc(NS(=O)(=O)c2cc3c(cc2Cl)NC(=O)CO3)cc1C	0.41 µM (active)
Cc1ccc(C)c(OC2=NS(=O)(=O)c3ccccc32)c1	inactive
O=C1CCc2cc(S(=O)(=O)Nc3ccccc3-c3ccccc3)ccc2N1	inactive
Cc1ccccc1OC1=NS(=O)(=O)c2ccccc21	inactive
Cc1ccccc1Nc1c(-c2ccccc2)nc2cccc(C)n12	inactive
COc1cc(F)c(S(=O)(=O)N2CCCN(S(=O)(=O)c3ccc4c(c3)OCCO4)CC2)c(F)c1	0.058 µM (active)
Cc1ccc(NS(=O)(=O)c2ccc(Cl)cc2)cc1C	23.1 µM (active)
COc1ccc(NS(=O)(=O)c2ccccc2C(=O)O)cc1	inactive
O=S1(=O)N=C(Oc2cccc3ccccc23)c2ccccc21	inactive
N#Cc1cccc(OC2=NS(=O)(=O)c3ccccc32)c1	inactive
O=C1c2ccccc2C(=O)N1c1noc2ccccc12	inactive
O=S(=O)(c1ccc2c(c1)OCCO2)N1CCN(S(=O)(=O)c2c(F)cccc2F)CC1	517 nM (active) and 183 nM (active) and 291 nM (active)
O=C(O)c1ccccc1OC1=NS(=O)(=O)c2ccccc21	inactive
Cc1cc2c(s1)c1cnn(Cc3c(Cl)ccc(C)c3F)c(=O)c1n2C	1.26 µM (active)
COc1cc(F)c(S(=O)(=O)N2CCN(S(=O)(=O)c3cccc(NC(C)=O)c3)CC2)c(F)c1	3.26 µM (active)
